Our source for the composite z-score and z-score values is PubChem BioAssay.

The test system of assay [1] is Wnt5a (protein binding on small-molecule microarray). Put plainly: Wnt5a binders on small-molecule microarray, primary screen, biophysical, 635/667 nm fluorescence (AID 1142).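 Further: fluorescence read at 667 nm with signal to noise per printed feature.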 As to conditions: 635 nm fluorescence, higher = more signal.
A short description of assay [2]: cell viability in Huh7 cells, primary screen, cytotoxicity control for HCV replication inhibitor project, CellTiter-Glo luminescence, basal, 48 h (AID 1143).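 Further: Huh7 hepatoma cells carrying a hepatitis C replication reporter with no stimulus; test concentration not given here.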 As to conditions: Huh7 HCV replicon, higher = more signal, called active from +8 up or from −8 down.
Assay [3] is described as follows: P. aeruginosa biofilm formation inhibitors, primary screen, PAO1 strain, BacTiter-Glo luminescence, LB-PBS (AID 1144). As to conditions: 12 h, higher = more signal.
Assay [4] is described as follows: CREB reporter modulators without forskolin, primary screen, cell-based, PC12, CRE-LacZ reporter, unstimulated (AID 1145). The note with it: no forskolin, luminescence, 4.5 h, higher = more signal, called active from +8 up or from −8 down.
A short description of assay [5]: CREB reporter modulators under forskolin, primary screen, cell-based, PC12, CRE-LacZ reporter, forskolin-stimulated (AID 1146).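 Further: PC12 cells with 6xCRE LacZ reporter stimulated by forskolin 10 µM; beta-galactosidase reporter signal reflecting CREB driven transcription.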 The note with it: luminescence, 4.5 h, higher = more signal, called active from +8 up or from −8 down.
Assay [6] has as its target Streptavidin (Streptomyces avidinii) (UniProt P22629). Put plainly: streptavidin binders on small-molecule microarray, primary screen, artefact control for SMM compound annotation, biophysical, 635/667 nm fluorescence (AID 1147).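 Further: signal reflects streptavidin binding to arrayed compounds as a control protein.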 As to conditions: streptavidin binding, higher = more signal.
The nature of assay [7]: small-molecule binders of probe aInhba, primary screen, biochemical, small-molecule microarray, 635/667 nm fluorescence (AID 1148).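 Further: score merges 667nm spot fluorescence with signal-to-noise for antibody binding to printed compounds.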 The note with it: higher = more signal.
Assay [8] addresses Torsin-1A (Homo sapiens) (UniProt O14656). Put plainly: torsin A binders from cell lysate, primary screen, small-molecule microarray, wild-type, 635/667 nm (AID 1149). The note with it: COS7 hTOR1A-WT lysate, 635 nm fluorescence, higher = more signal.
Assay [9] has the same target. Put plainly: small-molecule binders of mutant TOR1A in lysate, primary screen, cell lysate, small-molecule microarray, COS7 lysate, 635/667 nm fluorescence (AID 1150).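 Further: score pools 667 nm emission and signal to noise measuring lysate protein binding.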 As to conditions: COS7 hTOR1A mutant lysate, 635 nm fluorescence, higher = more signal.
The subject of assay [10] is Sonic hedgehog protein (Shh). Briefly: small-molecule binders of Shh protein, primary screen, biochemical, small-molecule microarray, 635/667 nm fluorescence (AID 1151).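 Further: Shh protein binding to compounds spotted on small-molecule microarray slides; score combines spot fluorescence intensity with signal-to-noise across triplicate slides.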 As to conditions: small-molecule microarray binding, 635 nm fluorescence; higher = more signal.
The nature of assay [11]: E. coli DRC41 culture turbidity changes, primary screen, E. coli filamentation inducer project, strain DRC41, OD650, 48 h (AID 1152).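 Further: E. coli MC1000 strain DRC41 lacking acrAB efflux pump and sulA.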 As to conditions: E. coli DRC41 (acrAB sulA), higher = more signal, called active from +8 up or from −8 down.
A short description of assay [12]: small-molecule binders of probe aLefty1, primary screen, biochemical, small-molecule microarray, 635/667 nm fluorescence (AID 1153).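 Further: score merges spot fluorescence with signal-to-noise ratio from the scanned slide images.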 The note with it: higher = more signal.
A short description of assay [13]: PSAC antagonists in infected red cells, primary screen, cell-based, P. falciparum Indochina, OD700, 1 h (AID 1154). As to conditions: P. falciparum Indochina infected RBC osmotic lysis, higher = more signal, called active from +8 up or from −8 down.
The nature of assay [14]: PSAC antagonists in infected red cells, primary screen, cell-based, P. falciparum Indochina, OD700, 2 h (AID 1155).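 Further: lysis reports solute entry through the parasite surface anion channel PSAC; channel blockers reduce lysis of infected cells.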 As to conditions: P. falciparum Indochina infected erythrocytes, osmotic lysis OD700; higher = more signal, called active from +8 up or from −8 down.
Assay [15] can be described thus: osmotic lysis modulators in infected erythrocytes, primary screen, PSAC antagonist project, cell-based, P. falciparum Indochina, OD700, 3 h (AID 1156). The note with it: higher = more signal, called active from +8 up or from −8 down.
Assay [16] in a line: PSAC antagonists in infected red cells, primary screen, cell-based, P. falciparum Indochina, OD700, 18 h (AID 1157). The note with it: P. falciparum Indochina infected erythrocytes, osmotic lysis OD700, 18 h; higher = more signal, called active from +8 up or from −8 down.
Assay [17] in a line: modulators of S6 phosphorylation in cells, primary screen, cell-based, A549, cytoblot, luminescence, serum-stimulated (AID 1158).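 Further: serum-stimulated A549 lung adenocarcinoma cells; signal is phosphorylated S6 detected by cytoblot immunostaining with HRP secondary.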 The note with it: A549 phospho-S6 cytoblot, 5 h, higher = more signal.
The target of assay [18] is NADPH oxidase 2 (Homo sapiens) (UniProt P04839). Briefly: NOX2-dependent H2O2 signal modulators, primary screen, NOX inhibitor project, cell-based, HEK293-NOX2, PMA-stimulated, Amplex Red fluorescence (AID 1159). Further: test concentration not given here. As to conditions: 45 min, higher = more signal, called active from +8 up or from −8 down.
The target of assay [19] is NADPH oxidase 4 (Homo sapiens) (UniProt Q9NPH5). Put plainly: NOX4-dependent H2O2 signal modulators, primary screen, NOX inhibitor project, cell-based, HEK293-NOX4, tetracycline-induced, Amplex Red fluorescence (AID 1160). As to conditions: 45 min, higher = more signal, called active from +8 up or from −8 down.
Assay [20] concerns the target NADPH oxidase 5 (Homo sapiens) (UniProt Q96PH1). Put plainly: NOX5-dependent H2O2 signal modulators, primary screen, NOX inhibitor project, cell-based, HEK293-NOX5, Amplex Red fluorescence (AID 1161). The note with it: HEK293-NOX5, ionomycin, 45 min, higher = more signal.

Molecules are shown by their SMILES. Activity calls are given as the source filed them. Unless noted, how the calls were made is not given here.

Streptavidin (Streptomyces avidinii), sequence (P22629 whole entry, looked up): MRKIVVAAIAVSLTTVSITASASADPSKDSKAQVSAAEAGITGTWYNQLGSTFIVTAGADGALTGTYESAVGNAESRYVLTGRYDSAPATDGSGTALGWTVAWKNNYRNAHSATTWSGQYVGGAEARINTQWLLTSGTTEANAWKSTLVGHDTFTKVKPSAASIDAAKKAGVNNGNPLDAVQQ
NADPH oxidase 4 (Homo sapiens), sequence (Q9NPH5 whole entry, looked up): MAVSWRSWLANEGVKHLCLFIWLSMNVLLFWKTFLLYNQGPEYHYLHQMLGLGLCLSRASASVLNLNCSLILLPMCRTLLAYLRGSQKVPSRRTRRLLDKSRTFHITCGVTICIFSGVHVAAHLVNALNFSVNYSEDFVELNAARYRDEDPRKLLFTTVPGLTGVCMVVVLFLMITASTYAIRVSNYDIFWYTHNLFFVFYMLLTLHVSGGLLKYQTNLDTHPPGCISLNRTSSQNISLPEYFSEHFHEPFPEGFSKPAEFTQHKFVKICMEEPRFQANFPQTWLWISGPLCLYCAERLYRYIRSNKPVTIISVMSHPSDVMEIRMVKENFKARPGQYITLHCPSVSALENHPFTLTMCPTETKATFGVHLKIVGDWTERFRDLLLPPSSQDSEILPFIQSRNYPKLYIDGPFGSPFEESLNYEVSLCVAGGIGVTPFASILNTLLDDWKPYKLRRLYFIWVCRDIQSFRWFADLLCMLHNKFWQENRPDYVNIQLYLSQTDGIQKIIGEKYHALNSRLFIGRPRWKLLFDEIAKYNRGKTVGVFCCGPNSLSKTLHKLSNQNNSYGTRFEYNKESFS
NADPH oxidase 2 (Homo sapiens), sequence (P04839 whole entry, looked up): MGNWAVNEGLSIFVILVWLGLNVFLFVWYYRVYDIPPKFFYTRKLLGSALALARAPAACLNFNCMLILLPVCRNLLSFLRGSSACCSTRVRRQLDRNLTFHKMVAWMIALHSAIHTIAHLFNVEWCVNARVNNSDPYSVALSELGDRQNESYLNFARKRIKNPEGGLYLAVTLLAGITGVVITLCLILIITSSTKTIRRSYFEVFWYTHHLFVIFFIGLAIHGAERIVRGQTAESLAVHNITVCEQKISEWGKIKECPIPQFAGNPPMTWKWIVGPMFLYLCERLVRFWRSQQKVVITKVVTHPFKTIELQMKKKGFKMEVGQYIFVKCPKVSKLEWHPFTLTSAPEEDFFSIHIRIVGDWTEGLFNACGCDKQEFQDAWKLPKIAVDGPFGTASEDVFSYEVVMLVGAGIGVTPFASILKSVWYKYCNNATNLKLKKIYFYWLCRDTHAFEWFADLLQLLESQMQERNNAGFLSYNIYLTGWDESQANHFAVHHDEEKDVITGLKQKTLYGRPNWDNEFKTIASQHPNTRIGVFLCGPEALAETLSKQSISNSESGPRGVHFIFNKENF
NADPH oxidase 5 (Homo sapiens), sequence (Q96PH1 whole entry, looked up): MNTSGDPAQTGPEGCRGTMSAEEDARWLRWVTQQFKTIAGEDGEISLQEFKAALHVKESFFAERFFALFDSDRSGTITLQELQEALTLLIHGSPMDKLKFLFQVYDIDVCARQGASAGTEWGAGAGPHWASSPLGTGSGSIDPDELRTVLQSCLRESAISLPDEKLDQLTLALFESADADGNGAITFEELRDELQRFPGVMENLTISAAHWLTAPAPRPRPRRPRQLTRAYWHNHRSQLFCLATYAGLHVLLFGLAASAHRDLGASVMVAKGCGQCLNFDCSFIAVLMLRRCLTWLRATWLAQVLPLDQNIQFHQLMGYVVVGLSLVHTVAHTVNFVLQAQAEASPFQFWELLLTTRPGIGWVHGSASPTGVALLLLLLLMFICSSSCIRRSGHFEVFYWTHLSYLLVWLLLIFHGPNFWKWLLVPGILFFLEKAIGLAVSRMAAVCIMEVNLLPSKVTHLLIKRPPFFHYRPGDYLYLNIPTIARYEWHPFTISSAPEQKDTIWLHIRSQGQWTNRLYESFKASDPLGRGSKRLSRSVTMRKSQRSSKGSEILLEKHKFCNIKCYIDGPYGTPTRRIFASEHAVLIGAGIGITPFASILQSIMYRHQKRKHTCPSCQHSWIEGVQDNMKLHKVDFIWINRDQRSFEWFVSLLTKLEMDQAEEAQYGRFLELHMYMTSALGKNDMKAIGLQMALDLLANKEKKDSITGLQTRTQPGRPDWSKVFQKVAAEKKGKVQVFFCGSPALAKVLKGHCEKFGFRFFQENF
Torsin-1A (Homo sapiens), sequence (O14656 whole entry, looked up): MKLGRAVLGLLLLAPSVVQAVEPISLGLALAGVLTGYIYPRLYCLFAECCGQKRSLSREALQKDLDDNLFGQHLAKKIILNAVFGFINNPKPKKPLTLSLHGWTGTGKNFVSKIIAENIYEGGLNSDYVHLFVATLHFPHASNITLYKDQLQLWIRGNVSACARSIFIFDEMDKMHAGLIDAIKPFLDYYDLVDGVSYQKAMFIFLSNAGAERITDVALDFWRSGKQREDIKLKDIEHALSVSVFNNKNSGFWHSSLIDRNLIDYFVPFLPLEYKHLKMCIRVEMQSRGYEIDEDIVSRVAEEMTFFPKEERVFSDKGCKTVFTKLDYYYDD

Regarding `C=CCNC(=O)[C@H]1[C@@H]2C(=O)O[C@@H](c3ccccc3)[C@@H](c3ccccc3)N2[C@@H](c2ccccc2OCCO)[C@]12C(=O)N(C(=O)OCCOC)c1ccc(C#CC3(O)CCCCCC3)cc12`, the composite z-score is 0.358 in [1]; -0.139 in assay [6]; 0.0566 in [7]; 0.216 in assay [8]; 0.647 in assay [9]; 1.57 in assay [10]. The same compound registered a composite z-score in assay [12] of 0.25. The z-score in [2] was -5.57 (inactive); in assay [3] it was -0.717 (inactive); in [4] it was -0.258 (inactive); in assay [5] it was 0.347 (inactive); in assay [11], 1.49 (inactive); in assay [13], 1.58 (inactive). For the same compound, the z-score in assay [14] was 0.166 (inactive); in assay [15], -0.236 (inactive); in assay [16], -1.57 (inactive); in [17], 2.01; in assay [18], 1.52 (inactive); in assay [19] it was 1.07 (inactive). Moreover, the z-score in [20] was found to be 0.729.

In the case of `CC1=C2[C@@H](CCc3ccccc3)OB(O)C[C@@H]2[C@@H]2C(=O)N(C)C(=O)[C@@H]2C1`, the composite z-score in [1] was 0.318; in assay [6], -0.0498; in assay [7] it was -0.252; in assay [8], -0.126; in assay [9], 0.355; in assay [10], 0.464. The compound also came in with a composite z-score in assay [12] of 0.035. The z-score was -0.239 (inactive) in assay [2]; -0.294 (inactive) in assay [3]; -0.866 (inactive) in assay [4]; 0.829 (inactive) in assay [5]; -0.155 (inactive) in assay [11]; 1.45 (inactive) in [13]. For the same compound, the z-score is 0.454 (inactive) in [14]; -0.249 (inactive) in assay [15]; 0.255 (inactive) in assay [16]; -0.391 in assay [17]; 0.162 (inactive) in assay [18]; 0.234 (inactive) in assay [19]. The same compound yielded a z-score in assay [20] of -0.54.

`COc1cc2c(cc1O)C(C1CC1)N(Cc1cccc(OC(F)(F)F)c1)CC2` (stereo not given): the composite z-score in assay [1] is 0.0616; in assay [6], -0.41; in [7], -0.285; in assay [8], -0.0876; in [9], 0.315; in assay [10], 0.908. Further, the composite z-score in [12] was -0.105. In addition, the z-score was -3.88 (inactive) in assay [2]; 0.73 (inactive) in assay [3]; -0.581 (inactive) in [4]; 0.0388 (inactive) in assay [5]; -0.933 (inactive) in assay [11]; 2.92 (inactive) in assay [13]. The z-score is 0.325 (inactive) in [14]; -0.222 (inactive) in assay [15]; 0.032 (inactive) in assay [16]; -0.759 in assay [17]; -5.01 (inactive) in assay [18]; -2.98 (inactive) in assay [19]. Besides, in assay [20], the z-score was -4.25.

Turning to `O=C1C2C=CC(C(O)c3cccc(O)c3)N(Nc3ccc([N+](=O)[O-])cc3)C2C(=O)N1c1ccccc1` (stereo not given), the composite z-score was 0.22 in [1]; 0.514 in [6]; 0.0649 in assay [7]; 0.331 in assay [8]; 0.132 in assay [9]; -0.164 in [10]. Besides, the composite z-score in assay [12] turned out to be 0.0361. For the same compound, the z-score in assay [2] was -0.933 (inactive); in [3], -0.271 (inactive); in assay [4], -0.257 (inactive); in [5] it was -0.489 (inactive); in assay [11], -0.367 (inactive); in [13] it was 23.8 (active). Further, the z-score in assay [14] is 5.34 (inactive); in assay [15] it was 3.57 (inactive); in assay [16], 1.22 (inactive); in [17], -0.609; in [18], -2.1 (inactive); in assay [19], -4.41 (inactive). Besides, the z-score in assay [20] is -4.26.
